# Activity calls are given as the source filed them.
# Experiments:
# [1] = tested on: Plasmodium falciparum Sir2 (PF13_0152, Sir2A); assay: Plasmodium falciparum Sir2A binding compounds – biochemical, small-molecule microarray, 635 nm fluorescence, primary screen (AID 1098); settings: fluorescence 635 nm, higher = more signal;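 further: score merges spot fluorescence intensity with its signal-to-noise ratio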
# [2] = probe aDKK1 binding to arrayed compounds – biochemical, biotinylated probe, 635/667 nm fluorescence, primary screen (AID 1099); settings: small-molecule microarray, higher = more signal;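 further: score merges 667nm spot fluorescence with signal to noise across triplicate slides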
# [3] = probe aCHRDL2 binding to arrayed compounds – biochemical, biotinylated probe, 635/667 nm fluorescence, primary screen (AID 1100); settings: small-molecule microarray, higher = more signal
# [4] = change in splice reporter luminescence, either direction, cell-based, HEK293, spliceosome inhibition project, primary screen (AID 1101); settings: HEK293 splicing luciferase reporter, 24 h, higher = more signal, called active from +8 up or from −8 down;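 further: HEK293 cells carrying a splicing-competent luciferase reporter gene; test concentration not given here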
# [5] = target: Fibroblast growth factor 10 (Homo sapiens) (UniProt O15520); assay: compounds binding fibroblast growth factor 10 – biochemical, small-molecule microarray, 635 nm fluorescence, primary screen (AID 1102); settings: FGF10 binding, fluorescence 635 nm, higher = more signal
# [6] = tested on: glycogen synthase kinase-3 (GSK3A per assay name; protocol says GSK3B); assay: compounds binding glycogen synthase kinase-3 – biochemical, small-molecule microarray, 635 nm fluorescence, GSK3A, primary screen (AID 1103); settings: fluorescence 635 nm, higher = more signal; further: the record names both GSK3A and GSK3B
# [7] = target: Epidermal growth factor receptor (Homo sapiens) (UniProt P00533); assay: compounds binding epidermal growth factor receptor – biochemical, small-molecule microarray, 635 nm fluorescence, primary screen (AID 1104); settings: EGFR binding, higher = more signal;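 further: score merges 667 nm emission intensity with spot signal to noise over triplicate slides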
# [8] = target: Follistatin-related protein 3 (Homo sapiens) (UniProt O95633); assay: compounds binding follistatin-related protein 3 – biochemical, small-molecule microarray, 635 nm fluorescence, primary screen (AID 1105); settings: FSTL3 binding, higher = more signal;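 further: score merges emission near 667 nm and signal to noise per printed spot across three slides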
# [9] = target: Dickkopf-related protein 1 (Homo sapiens) (UniProt O94907); assay: small molecules binding DKK1 protein – biochemical, small-molecule microarray, 635 nm fluorescence scan, primary screen (AID 1106); settings: higher = more signal;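 further: score merges emission near 667 nm with signal to noise over three replicate slides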
# [10] = tested on: Inhibin beta A chain (activin A); assay: small molecules binding activin A – biochemical, small-molecule microarray, 635 nm fluorescence scan, primary screen (AID 1107); settings: INHBA, higher = more signal;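 further: mouse activin A protein probed at 4.33 µg/mL on printed slides; score merges bound-protein fluorescence near 667 nm with spot signal-to-noise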
# [11] = tested on: Human papillomavirus type 1a protein E7 (residues 44-93); assay: small molecules binding HPV E7 44-93 – biochemical, small-molecule microarray, residues 44-93, 635 nm fluorescence, primary screen (AID 1108); settings: fluorescence 635 nm, higher = more signal;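 further: E7 fragment applied at 1 µg/mL in TBST for 1 h at 4 C; score combines spot fluorescence with its signal to noise ratio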
# [12] = hepatitis C replication reporter changes, two-sided – Huh7 cells, luciferase reporter, HCV replication inhibitor project, primary screen (AID 1109); settings: Huh7 HCV replicon luciferase reporter, 48 h; higher = more signal;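 further: huh7 hepatoma cells harbouring a luciferase neomycin HCV replicon reporter; luciferase luminescence as measure of HCV replicon replication; test concentration not given here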
# [13] = target: Left-right determination factor 2 (Homo sapiens) (UniProt O00292); assay: small molecules binding LEFTY2 protein – biochemical, small-molecule microarray, 635 nm fluorescence scan, primary screen (AID 1110); settings: higher = more signal
# [14] = target: Calmodulin-1 (Homo sapiens) (UniProt P0DP23); assay: small molecules binding calmodulin-1 with EGTA – biochemical, small-molecule microarray, Cy5-labelled CALM1, profiling panel (AID 1111); settings: Cy5-CALM1 binding fluorescence, higher = more signal;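 further: labelled calmodulin applied in Tris saline Tween buffer holding calcium plus EGTA and DTT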
# [15] = target: Calmodulin-1 (Homo sapiens) (UniProt P0DP23); assay: small molecules binding Ca-loaded calmodulin-1 – biochemical, small-molecule microarray, Cy5-labelled CALM1, plus calcium, artefact control for SMM control-protein annotation, profiling panel (AID 1112); settings: Cy5-CALM1 binding fluorescence, higher = more signal;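 further: score merges spot fluorescence with signal to noise from triplicate slides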
# [16] = probe aWnt5a binding to arrayed compounds – biochemical, biotinylated probe, 635/667 nm fluorescence, primary screen (AID 1113); settings: small-molecule microarray, higher = more signal;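 further: score merges 667 nm fluorescence intensity with signal-to-noise per printed feature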
# [17] = probe aShh binding to arrayed compounds – biochemical, biotinylated probe, 635/667 nm fluorescence, primary screen (AID 1114); settings: small-molecule microarray, higher = more signal;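 further: probe is biotin-labelled aShh protein from a stem cell growth factor screen; measures binding of labelled protein to compounds printed on the slide; score merges feature fluorescence at 667 nm with signal-to-noise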
# [18] = probe aNog binding to arrayed compounds – biochemical, biotinylated probe, 635/667 nm fluorescence, primary screen (AID 1115); settings: small-molecule microarray, higher = more signal;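 further: probe is biotinylated aNog protein used at 0.15 µg/mL for 1 h at 4 C; z-score combines 667 nm fluorescence of each spot with its signal to noise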
# [19] = target: Torsin-1A-interacting protein 1 (Homo sapiens) (UniProt Q5JTV8); assay: compound microarray binding of lysate hLAP1 – cell lysate, small-molecule microarray, COS7 lysate, 635/667 nm fluorescence, primary screen (AID 1116); settings: 635 nm fluorescence, higher = more signal
# [20] = target: Alpha-bungarotoxin (Bungarus multicinctus) (UniProt P60615); assay: compounds binding labelled alpha-BTX control protein – biochemical, small-molecule microarray, Alexa647 label, 635/667 nm fluorescence, artefact control for SMM control protein annotation, profiling panel (AID 1117); settings: alpha-BTX-A647 binding fluorescence, higher = more signal
# Chain of Alpha-bungarotoxin (Bungarus multicinctus) (P60615 whole entry, looked up): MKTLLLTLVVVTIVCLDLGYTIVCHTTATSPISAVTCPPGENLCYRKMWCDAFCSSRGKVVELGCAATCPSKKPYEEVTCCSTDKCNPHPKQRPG
# Chain of Epidermal growth factor receptor (Homo sapiens) (P00533 whole entry, looked up): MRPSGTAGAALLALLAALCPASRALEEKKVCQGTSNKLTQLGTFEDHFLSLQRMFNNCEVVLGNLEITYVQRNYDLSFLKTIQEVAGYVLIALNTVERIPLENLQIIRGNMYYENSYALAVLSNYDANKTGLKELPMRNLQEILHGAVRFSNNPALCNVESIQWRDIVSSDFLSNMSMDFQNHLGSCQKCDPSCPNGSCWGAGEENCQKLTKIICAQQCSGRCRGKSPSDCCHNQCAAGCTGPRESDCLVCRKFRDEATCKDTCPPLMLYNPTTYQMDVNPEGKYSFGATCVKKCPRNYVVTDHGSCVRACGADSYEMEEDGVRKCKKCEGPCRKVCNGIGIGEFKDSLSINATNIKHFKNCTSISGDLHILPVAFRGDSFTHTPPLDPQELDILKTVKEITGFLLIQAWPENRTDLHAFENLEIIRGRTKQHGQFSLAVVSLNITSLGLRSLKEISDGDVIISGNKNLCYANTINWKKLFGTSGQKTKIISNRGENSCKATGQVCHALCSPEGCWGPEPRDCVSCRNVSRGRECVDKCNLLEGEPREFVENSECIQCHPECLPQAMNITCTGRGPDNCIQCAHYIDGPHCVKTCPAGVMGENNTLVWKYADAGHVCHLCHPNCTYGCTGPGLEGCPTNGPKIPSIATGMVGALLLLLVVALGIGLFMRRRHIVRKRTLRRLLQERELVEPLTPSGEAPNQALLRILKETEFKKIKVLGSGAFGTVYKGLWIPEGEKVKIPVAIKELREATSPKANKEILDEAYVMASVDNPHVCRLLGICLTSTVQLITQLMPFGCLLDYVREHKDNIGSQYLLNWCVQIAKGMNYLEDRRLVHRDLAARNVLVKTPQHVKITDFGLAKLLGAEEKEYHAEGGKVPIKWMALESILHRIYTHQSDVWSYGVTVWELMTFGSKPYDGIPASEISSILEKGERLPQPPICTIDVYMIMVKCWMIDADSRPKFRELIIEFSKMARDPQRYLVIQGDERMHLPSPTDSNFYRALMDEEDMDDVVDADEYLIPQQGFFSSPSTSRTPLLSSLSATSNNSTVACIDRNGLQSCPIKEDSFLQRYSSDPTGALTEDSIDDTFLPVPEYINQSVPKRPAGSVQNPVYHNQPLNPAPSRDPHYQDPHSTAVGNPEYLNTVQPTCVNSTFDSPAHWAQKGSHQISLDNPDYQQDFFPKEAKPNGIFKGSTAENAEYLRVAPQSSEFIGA
# Chain of Follistatin-related protein 3 (Homo sapiens) (O95633 whole entry, looked up): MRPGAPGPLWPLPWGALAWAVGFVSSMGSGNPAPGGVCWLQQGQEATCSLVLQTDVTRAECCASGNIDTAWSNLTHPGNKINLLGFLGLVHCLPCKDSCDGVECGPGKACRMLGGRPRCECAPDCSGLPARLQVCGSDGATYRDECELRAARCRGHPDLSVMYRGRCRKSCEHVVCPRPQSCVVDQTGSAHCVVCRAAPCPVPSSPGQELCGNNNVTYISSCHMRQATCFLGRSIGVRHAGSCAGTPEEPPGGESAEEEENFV
# Chain of Left-right determination factor 2 (Homo sapiens) (O00292 whole entry, looked up): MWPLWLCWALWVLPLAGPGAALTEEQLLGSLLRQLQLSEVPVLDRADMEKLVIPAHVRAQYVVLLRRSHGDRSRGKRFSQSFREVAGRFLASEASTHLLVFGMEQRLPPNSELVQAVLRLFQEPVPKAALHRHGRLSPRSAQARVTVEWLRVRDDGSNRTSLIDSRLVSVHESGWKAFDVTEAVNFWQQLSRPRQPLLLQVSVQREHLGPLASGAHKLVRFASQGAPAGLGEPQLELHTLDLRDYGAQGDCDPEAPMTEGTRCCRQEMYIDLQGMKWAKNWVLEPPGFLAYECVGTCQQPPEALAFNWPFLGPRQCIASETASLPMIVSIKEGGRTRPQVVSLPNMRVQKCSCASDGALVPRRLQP
# Chain of Dickkopf-related protein 1 (Homo sapiens) (O94907 whole entry, looked up): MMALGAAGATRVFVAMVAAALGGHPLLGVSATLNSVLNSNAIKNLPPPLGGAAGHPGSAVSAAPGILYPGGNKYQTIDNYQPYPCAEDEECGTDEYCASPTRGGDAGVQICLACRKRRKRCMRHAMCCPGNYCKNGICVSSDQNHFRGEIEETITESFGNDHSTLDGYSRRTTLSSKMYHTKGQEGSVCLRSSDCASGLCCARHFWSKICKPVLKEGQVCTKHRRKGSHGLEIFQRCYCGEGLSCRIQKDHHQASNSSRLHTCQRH
# Chain of Fibroblast growth factor 10 (Homo sapiens) (O15520 whole entry, looked up): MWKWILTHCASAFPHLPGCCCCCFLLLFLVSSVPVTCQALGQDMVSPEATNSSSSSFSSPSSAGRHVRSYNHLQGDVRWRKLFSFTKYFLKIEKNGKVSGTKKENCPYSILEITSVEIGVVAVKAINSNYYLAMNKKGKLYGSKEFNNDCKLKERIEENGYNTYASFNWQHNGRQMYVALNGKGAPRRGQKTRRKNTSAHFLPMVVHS
# Chain of Torsin-1A-interacting protein 1 (Homo sapiens) (Q5JTV8 whole entry, looked up): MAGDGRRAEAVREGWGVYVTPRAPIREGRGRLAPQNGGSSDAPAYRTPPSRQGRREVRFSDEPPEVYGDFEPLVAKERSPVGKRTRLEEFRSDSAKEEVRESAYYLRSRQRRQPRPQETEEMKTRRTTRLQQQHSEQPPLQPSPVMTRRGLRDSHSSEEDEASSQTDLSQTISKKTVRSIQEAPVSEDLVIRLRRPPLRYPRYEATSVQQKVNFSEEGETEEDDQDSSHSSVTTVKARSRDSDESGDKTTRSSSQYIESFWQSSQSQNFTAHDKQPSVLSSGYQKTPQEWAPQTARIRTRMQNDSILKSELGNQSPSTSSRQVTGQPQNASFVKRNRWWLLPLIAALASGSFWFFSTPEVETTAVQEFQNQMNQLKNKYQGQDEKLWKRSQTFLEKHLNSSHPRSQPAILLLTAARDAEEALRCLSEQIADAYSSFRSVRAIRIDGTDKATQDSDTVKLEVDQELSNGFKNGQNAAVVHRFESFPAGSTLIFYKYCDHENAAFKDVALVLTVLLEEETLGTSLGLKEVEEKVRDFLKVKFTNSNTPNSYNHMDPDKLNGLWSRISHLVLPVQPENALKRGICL
compound,measurement,setting,value
COCCOC(=O)N1C(=O)[C@@]2(c3cc(C#Cc4ccc(OC)cc4)ccc31)[C@H](C(N)=O)[C@H]1C(=O)O[C@H](c3ccccc3)[C@H](c3ccccc3)N1[C@@H]2c1ccc(O)cc1,composite z-score,[1],0.356
same,composite z-score,[2],-0.76
same,composite z-score,[3],-0.318
same,z-score,[4],-0.298 (inactive)
same,composite z-score,[5],-1.67
same,composite z-score,[6],-1.53
same,composite z-score,[7],-1.67
same,composite z-score,[8],-1.95
same,composite z-score,[9],-2.42
same,composite z-score,[10],-0.115
same,composite z-score,[11],-0.426
same,z-score,[12],-1.01
same,composite z-score,[13],-1.58
same,composite z-score,[14],-0.844
same,composite z-score,[15],0.247
same,composite z-score,[16],0.0243
same,composite z-score,[17],-0.487
same,composite z-score,[18],0.909
same,composite z-score,[19],0.127
same,composite z-score,[20],-1.05
CC(C)(C)OC(=O)CC[C@@]1(C(=O)N2CCOCC2)N=C(c2ccc(OCCCO)cc2)O[C@@H]1c1ccccc1N=[N+]=[N-],composite z-score,[1],1.3
same,composite z-score,[2],0.981
same,composite z-score,[3],1.04
same,z-score,[4],-1.07 (inactive)
same,composite z-score,[5],1.33
same,composite z-score,[6],0.451
same,composite z-score,[7],0.295
same,composite z-score,[8],1.13
same,composite z-score,[9],0.458
same,composite z-score,[10],1.03
same,composite z-score,[11],1.48
same,z-score,[12],0.623
same,composite z-score,[13],0.395
same,composite z-score,[14],1.56
same,composite z-score,[15],0.642
same,composite z-score,[16],0.115
same,composite z-score,[17],0.558
same,composite z-score,[18],0.45
same,composite z-score,[19],1.6
same,composite z-score,[20],2.41
CCCC[C@@H]1C[C@H]1[C@@H](NC(=O)c1ccccc1)c1ccc(-c2ccccc2)cc1,composite z-score,[1],-0.616
same,composite z-score,[2],-0.0102
same,composite z-score,[3],0.754
same,z-score,[4],-3.53 (inactive)
same,composite z-score,[5],0.0096
same,composite z-score,[6],-0.372
same,composite z-score,[7],0.0518
same,composite z-score,[8],0.12
same,composite z-score,[9],0.228
same,composite z-score,[10],0.715
same,composite z-score,[11],1.34
same,z-score,[12],-2.9
same,composite z-score,[13],0.0692
same,composite z-score,[14],0.232
same,composite z-score,[15],0.596
same,composite z-score,[16],0.0375
same,composite z-score,[17],0.1
same,composite z-score,[18],-0.421
same,composite z-score,[19],0.0036
same,composite z-score,[20],0.805
